# Assay results: PubChem BioAssay (NCATS)
# Records with an inconclusive call do not appear. Entries that show only a call come without a potency. Unmarked numbers belong to inactive results. Calls of active or inactive are those of the source. The call rests on the fitted dose curve; in most records, active means well fitted curve in the direction sought with a large enough effect; inconclusive means small, poorly fitted or top-dose-only effect, or another doubt; inactive means no such curve, though single readings can be large; an effect the other way counts as inactive or inconclusive.
# What was measured:
# [1] = biological target: Calcium and integrin-binding protein 1 (Homo sapiens) (UniProt Q99828); experiment: Primary qHTS for Identification of Calcium Integrin Binding Protein 1 (CIB1) Competitor (AID 1508620);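 further: GST tagged CIB1 binding a fluorescein labelled alphaIIb integrin peptide tracer; top concentration of the series differs between compounds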
# Sequence of Calcium and integrin-binding protein 1 (Homo sapiens) (Q99828 whole entry, looked up): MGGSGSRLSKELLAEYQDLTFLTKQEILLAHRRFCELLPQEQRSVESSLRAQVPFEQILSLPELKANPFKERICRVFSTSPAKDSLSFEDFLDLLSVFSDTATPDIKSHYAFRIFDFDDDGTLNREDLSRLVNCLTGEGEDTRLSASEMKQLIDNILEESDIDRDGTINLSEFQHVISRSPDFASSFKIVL
# Method in brief: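 Fluorescence polarization competition: GST-tagged CIB1 (1 uM final) preincubated with compound 15 min at room temperature, then FITC-labelled alphaIIb peptide (100 nM final) added. After 15 min at room temperature, polarization read at Ex 480/Em 540.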
# [2] = Primary qHTS for inhibitors of nuclear receptor binding SET domain protein 2 (NSD2) in an isogenic RCH-ACV NSD2 p.E1099K mutant (9B) (AID 1645876); further: nearly all actives have a fitted effect of over 70% in size
# [3] = Primary qHTS for inhibitors of nuclear receptor binding SET domain protein 2 (NSD2) in an RCH-ACV wild type WT cells (2C) (AID 1645877); further: nearly all actives have a fitted effect of over 70% in size; further: potency means the concentration at half of the fitted maximal effect
smiles,measurement,setting,value
CC(C)CC(=O)NCCn1cc(C(=O)O)c(=O)cc1C(O)c1ccccc1 (configuration not stated),Potency,[1],inactive
same,Potency,[2],inactive
same,Potency,[3],inactive
OC[C@@]1(O)CO[C@H](OC[C@H]2O[C@@H](OC(CCCCc3ccc(O)cc3)CCc3ccc(O)cc3)[C@H](O)[C@@H](O)[C@@H]2O)[C@@H]1O (some centres not stated),Potency,[1],inactive
same,Potency,[2],inactive
same,Potency,[3],inactive
C[C@H]1[C@H](C)CC[C@]2(C(=O)OC3OC(CO)C(O)C(O)C3O)CC[C@]3(C(=O)O)C(=CCC4[C@@]5(C)CC[C@H](O[C@@H]6O[C@@H](C)[C@H](OC7OC(CO)C(O)C(O)C7O)[C@@H](O)[C@H]6O)C(C)(C)C5CC[C@]43C)[C@H]12 (some centres not stated),Potency,[1],inactive
same,"activity change, negative = viability loss",[2],-7.55% [at 9.23 µM]
same,"activity change, negative = cell killing",[3],-2.86% [at 9.23 µM]
COC(=O)C1=COC(OC2OC(CO)C(O)C(O)C2O)C2C(COC(=O)/C=C/c3ccc(O)c(O)c3)C(O)C(O)C12 (configuration not stated),Potency,[1],inactive
same,Potency,[2],inactive
same,Potency,[3],inactive
O=C(C[C@@H]1C(C(=O)O)=CO[C@@H](O[C@@H]2O[C@H](CO)[C@@H](O)[C@H](O)[C@H]2O)/C1=C\CO)OCCc1ccc(O)c(O)c1,Potency,[1],inactive
same,Potency,[2],inactive
same,Potency,[3],inactive
C=C(C)[C@@]1(O)C[C@@]2(C)C(=CC1=O)CC[C@@H](O)[C@@H]2C,Potency,[1],inactive
same,Potency,[2],inactive
same,Potency,[3],inactive
COc1cc(/C=C/C(=O)O)ccc1O[C@@H]1O[C@H](CO)[C@@H](O)[C@H](O)[C@H]1O[C@@H]1OC[C@](O)(CO)[C@H]1O,Potency,[1],inactive
same,Potency,[2],inactive
same,Potency,[3],inactive
C[C@@H]1CC[C@]2(C(=O)O)CC[C@]3(C)C(=CCC4[C@@]5(C)C[C@@H](O)[C@H](O)[C@@](C)(CO)C5CC[C@]43C)C2[C@H]1C (some centres not stated),Potency,[1],inactive
same,Potency,[2],inactive
same,Potency,[3],inactive
COCC1OC(n2cnc3c(=O)[nH]cnc32)C(O)C1O (configuration not stated),Potency,[1],inactive
same,Potency,[2],inactive
same,Potency,[3],inactive
CC1(C)C=Cc2c(ccc3c2N=C2C(C)(C)[C@@H]4C[C@]56CCCN5C(=O)[C@@]4(C[C@]23O)NC6=O)O1,Potency,[1],inactive
same,Potency,[2],inactive
same,Potency,[3],inactive
C/C=C(\C)C(=O)OCC1OC(OC2OC(CO)C(O)C(O)C2O)C(O)C(O)C1O (configuration not stated),Potency,[1],inactive
same,Potency,[2],inactive
same,Potency,[3],inactive
C=C1CCC2[C@](C)(CO)CCC[C@@]2(C)[C@@H]1CCC1=CCOC1=O (some centres not stated),Potency,[1],inactive
same,Potency,[2],inactive
same,Potency,[3],inactive
O=C(C[C@@H]1C(C(=O)O)=CO[C@@H](O[C@@H]2O[C@H](CO)[C@@H](O)[C@H](O)[C@H]2O)/C1=C\CO)OCCc1ccc(O)cc1,Potency,[1],inactive
same,Potency,[2],inactive
same,Potency,[3],inactive
O=C(O)CCc1cc2ccoc2cc1O[C@@H]1O[C@H](CO)[C@@H](O)[C@H](O)[C@H]1O,Potency,[1],inactive
same,Potency,[2],inactive
same,Potency,[3],inactive
COc1cc2c(c(OC)c1O)C(c1ccc(O)cc1)C1C(=O)OC3C(COC(=O)C1=C2)OC(CO)(OC1OC(COC(=O)/C=C/c2ccc(OC4OC(C)C(O)C(O)C4O)cc2)C(O)C(O)C1O)C3O (configuration not stated),Potency,[1],inactive
same,"activity change, negative = viability loss",[2],-11.1% [at 9.23 µM]
same,"activity change, negative = cell killing",[3],-15.9% [at 9.23 µM]
CC1=C2C[C@@]3(C)C(CCC[C@@H]3C)C(O)C2(O)OC1=O (some centres not stated),Potency,[1],inactive
same,Potency,[2],inactive
same,Potency,[3],23 µM (active)
O=C(OC[C@H]1O[C@@H](Oc2ccccc2COC(=O)C2(O)C=CCCC2O)[C@H](O)[C@@H](O)[C@@H]1O)c1ccccc1 (some centres not stated),Potency,[1],inactive
same,Potency,[2],inactive
same,Potency,[3],inactive
CCN1CCN(C(=O)N[C@@H](C(=O)N[C@@H]2C(=O)N3[C@@H]2SC(C)(C)[C@@H]3C(=O)O)c2ccccc2)C(=O)C1=O,Potency,[1],inactive
same,Potency,[2],inactive
same,Potency,[3],inactive
C/C1=C\CC[C@]2(C)O[C@H]2C(=O)c2c(C)coc2C1,Potency,[1],inactive
same,Potency,[2],inactive
same,Potency,[3],inactive
CC1CCC2C(C(=O)O)=CC3(O)CC(C)(C)CC123 (configuration not stated),Potency,[1],inactive
same,Potency,[2],inactive
same,Potency,[3],inactive
CC1(C)[C@@H]2CC=C(CO[C@@H]3O[C@H](CO[C@@H]4OC[C@H](O)[C@H](O)[C@H]4O)[C@@H](O)[C@H](O)[C@H]3O)[C@H]1C2,Potency,[1],inactive
same,Potency,[2],inactive
same,Potency,[3],inactive
COc1cc(/C=C/C(=O)O[C@@H]2C[C@@](O)(C(=O)O)C[C@@H](O)[C@@H]2O)ccc1O,Potency,[1],inactive
same,Potency,[2],inactive
same,Potency,[3],inactive
C[C@@H]1O[C@@H](O[C@H]2[C@H](O[C@H]3[C@H](O[C@H]4CC[C@@]5(C)C(CC[C@]6(C)C5CC=C5[C@@H]7CC(C)(C)C[C@@H](O)[C@]7(C)CC[C@]56C)C4(C)C)O[C@H](C(=O)O)[C@@H](O)[C@@H]3O)O[C@H](C(=O)O)[C@H](O)[C@@H]2O)[C@H](O)[C@H](O)[C@H]1O (some centres not stated),Potency,[1],inactive
same,outcome,[2],inactive [at 9.23 µM]
same,outcome,[3],inactive [at 9.23 µM]
C=C(C(=O)O)[C@H]1C[C@]2(C)C(=O)CC[C@]23O[C@H]1C[C@@H]3C,Potency,[1],inactive
same,Potency,[2],inactive
same,Potency,[3],inactive
